These results are taken from PubChem BioAssay (NCI).

Compounds without any hit were thinned out: in the full panel of roughly 83,000, 20% have a hit.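 Plates (96-well) were seeded with cells, treated with compound at one concentration, and incubated for 48 hours before percent growth was determined.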 Unmarked numbers belong to inactive results. Calls of active or inactive are those of the source. Rule for the calls: active = growth percent below 10; inactive = the rest.

The test concerns NCI-H23 lung. Briefly: NCI-60 one-dose screen, 48 h (100 = growth as untreated, 0 = no growth, -100 = all killed). Particulars: 10 µM unless noted.
`O=C(c1cccc(C(=O)c2ccc3c4c(cccc24)C(=O)N(c2ccccc2)C3=O)c1)c1ccc2c3c(cccc13)C(=O)N(c1ccccc1)C2=O`: the growth is 82.6%.

`Cc1ccc[n+](CCC(N)=O)c1`: the growth is 95.3%.

Consider `Cc1ccc2nc(N)nnc2c1`, for which the growth was 94.6%.

As to `CCOc1ccncc1[N+](=O)[O-]`, the growth is 106%.

Consider `Oc1cc(O)c2c(c1)O[C@H](c1ccc(O)c(O)c1)[C@@H](O)C2`, for which the growth is 95.2%.

Take `Cn1c(=O)c2nc3c(=O)n(C)c(=O)n(C)c3nc2n(C)c1=O`: the growth was 95.1%.

Regarding `C=CCOc1ccc(Cl)cc1Cl`, the growth is 111%.

For `CCOC(=O)/C(O)=C(\C=N\C(=S)Nc1ccc(Cl)c(Cl)c1)C(=O)OCC`, the growth is 87.3%.

Consider `CCOc1ccc(NC(=S)N2CCC(CCCC3CCN(C(=S)Nc4ccc(OCC)cc4)CC3)CC2)cc1`, for which the growth is 75.8%.

For the compound `Clc1ccc(C(SCc2ccccc2)SCc2ccccc2)cc1`, the growth was 86.1%.

As to `CC(=O)C1C(=O)C(=O)N(c2ccc(Cl)c(Cl)c2)C1=O` (stereo unspecified), the growth is 90.3%.

On to `Cc1cc(Cl)cc(Cc2cc(Cl)cc(C)c2O)c1O`, for which the growth was 0.327% (active).

Consider `c1ccc(Oc2c3ccccc3nc3ccccc23)cc1`, for which the growth was 8.18% (active).

`O=[N+]([O-])c1ccc2[nH]c(=S)n(/C=C(/c3ccc(Cl)cc3Cl)S(=O)(=O)Cc3ccc(Cl)cc3Cl)c2c1`: the growth was 96.2%.

Turning to `N#C/C(=C\c1ccc(C#N)cc1)C(=O)c1ccccc1`, the growth is 86.8%.

For `COc1cc(OC)c(NC(=O)C(Sc2nc(C)cc(C)c2C#N)c2ccccc2)cc1Cl` (stereo unspecified), the growth is 96.6%.
